The list is not random: actives were taken first. Their share in the collection is about 1.8%.
eIF4H inh: inhibitors of RNA binding by human eIF4H. inhibition, % at 35 µM. eIF4H fluorescence polarization binding assay. AID 2012. actives 0.94% (n = 290,000). Q15056;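 also: calls also rest on retests at 20 µM and on dose response follow-up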
PABP polyA inh: PABP-poly(A) binding inhibition; PABP-poly(A) RNA binding, fluorescence polarization; calls only at 35 µM; actives 1% (n = 290,000); P11940;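 also: calls also rest on retests at 20 µM and on dose response follow-up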
Target sequence (P11940 whole entry, looked up): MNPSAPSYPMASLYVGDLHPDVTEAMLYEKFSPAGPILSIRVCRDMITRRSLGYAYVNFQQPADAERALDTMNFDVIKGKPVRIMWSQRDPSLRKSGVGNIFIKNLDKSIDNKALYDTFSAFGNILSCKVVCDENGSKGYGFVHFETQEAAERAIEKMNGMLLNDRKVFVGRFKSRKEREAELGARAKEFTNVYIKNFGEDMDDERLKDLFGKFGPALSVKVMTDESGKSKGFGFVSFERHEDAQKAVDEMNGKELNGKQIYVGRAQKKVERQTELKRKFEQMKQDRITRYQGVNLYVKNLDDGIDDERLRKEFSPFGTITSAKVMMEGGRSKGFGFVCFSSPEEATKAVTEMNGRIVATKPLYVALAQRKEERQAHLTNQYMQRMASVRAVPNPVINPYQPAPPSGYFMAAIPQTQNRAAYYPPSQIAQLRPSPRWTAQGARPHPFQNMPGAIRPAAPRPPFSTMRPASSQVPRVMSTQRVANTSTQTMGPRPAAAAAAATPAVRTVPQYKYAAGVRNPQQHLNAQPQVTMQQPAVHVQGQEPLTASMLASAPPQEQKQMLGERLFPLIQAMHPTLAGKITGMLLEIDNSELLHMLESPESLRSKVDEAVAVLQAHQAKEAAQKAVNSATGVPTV
EBV gp42 block: inhibitors of Epstein-Barr virus glycoprotein 42 | actives 0.42% (n = 220,000) | Fluorescence polarization binding assay, mP read-out | AID 1085 | inhibition, % (tested at 21.74 µM) | Q1HVG2; in the data active = inhibition above about 50%
PABP1 MLLE inh: inhibitors of microRNA-mediated deadenylation, human PABP1 MLLE binding | P11940 | GST-MLLE / FITC-PAM2 fluorescence polarization | inhibition, % at 20 µM | actives 0.36% (n = 360,000); in the data active = inhibition above about 35%, passing the limit was not always enough;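 also: plate controls were DMSO wells with GST-MLLE for no effect and wells lacking GST-MLLE protein for full effect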
MEX-5 binding: C. elegans MEX-5 TCR-2 RNA binding activity. MEX-5/FITC-TCR2 RNA binding, fluorescence polarization; stronger effect = lower value. activity score (negative = inhibition of binding), % at 10 µM. actives 0.38% (n = 300,000). AID 1832;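 active = inhibition past about -25% in most replicates, and total fluorescence under double the plate's negative control median, limit read from the data; inconclusive = replicates evenly split on the limit, or fluorescence at least double controls; inactive = too little inhibition in most replicates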;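 also: 0% = DMSO and -100% = 5 µM competing unlabeled TCR2 RNA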
* = called active by the depositor; i = inactive; ? = inconclusive; · = no result given; + = active, no number. Unless noted, no rule for the calls is given here.

SMILES	eIF4H inh	PABP polyA inh	EBV gp42 block	PABP1 MLLE inh	MEX-5 binding
O=C(O)c1ccc(CNC(=O)C2CCN(S(=O)(=O)c3cccs3)CC2)cc1	·	·	·	9	·
CN(C(=O)CSc1ccc2c(c1)OCCO2)c1ccccc1	·	·	·	24	·
O=C(NC(=S)Nc1cc([N+](=O)[O-])ccc1O)c1cccnc1	7	i	-10	42*	-2
COCCCN1C(=O)C(CC(=O)NCCN2CCOCC2)CC(C(=O)N(C)C)=C1C (stereo not drawn)	·	·	·	5	·
O=S(=O)(c1cccnc1)N1CCCC(Nc2ccc(F)c(F)c2)C1 (stereo not drawn)	·	·	·	2	·
O=C1N/C(=C/c2ccco2)C(=O)N1Cc1ccccc1F	96*	+	1	7	0
CCCCOC(=O)c1ccc(N=Nc2c(C)c(C#N)c(O)[nH]c2=O)cc1	?	?	-35	44	-63*
Cc1ccc(/C=C/C(=O)c2ccc(C)cc2)cc1	3	i	4	13	-1
Fc1cccc(CN2CCN(c3nc4nonc4nc3NC3CC3)CC2)c1	90*	+	9	12	-12
Cc1ccc(S(=O)(=O)N2C[C@H]3C(=O)C[C@@H](c4ccccc4)N(S(=O)(=O)c4ccccc4[N+](=O)[O-])[C@H]3C[C@H]2c2ccccc2)cc1	·	·	·	9	·
Cc1ccc(S(=O)(=O)N2CC3(O)CN(C(=O)OC(C)C)N(C(=O)OC(C)C)CC3(OC(=O)NC3CCCC3)C2)cc1 (stereo not drawn)	·	·	·	5	·
Cc1cc2ccccc2n1CCNC(=O)C1CCCCC1	19	i	0	11	-3
C/C(N)=C(/C#N)C(=O)CSc1ncnc2ccccc12	-8	i	-9	-4	-39*
O=S(=O)(O)c1cc(Cl)cc(N=Nc2ccc(O)cc2O)c1O	·	·	·	7	·
CC1(OC(=O)c2ccco2)C(=O)C=C2C=C(c3ccsc3)OC=C2C1=O (stereo not drawn)	·	·	·	·	-5
COc1cc(/C=C(\CC(=O)O)c2nc3ccccc3s2)cc(OC)c1O	-4	i	-13	-8	0
CCSc1sccc1C1C(C#N)=C(N)N(c2cccnc2)C2=C1C(=O)CCC2 (stereo not drawn)	14	i	2	45*	-1
COc1ccc(-n2cccc2/C=C2\C(=N)N3N=C(c4ccco4)SC3=NC2=O)cc1	44	i	76*	-20	1
N#Cc1c(-c2ccco2)cc(-c2ccccn2)nc1N	70*	+	-4	-26	0
COc1ccc(C(=S)N2CCC(C(N)=O)CC2)cc1Br	-8	i	-16	42*	2
CCOC(=O)C1=CCC(c2ccccc2Cl)N(S(=O)(=O)c2ccc(C)cc2)C1 (stereo not drawn)	·	·	·	11	·
c1ccc(CSc2nc3ccccc3[nH]2)cc1	8	i	-1	-12	0
Cc1ccc(S(=O)(=O)N2CCOCC2)cc1C(=O)O	-2	i	-7	-9	-1
N#CCCN(C(=S)NC(=O)c1cccs1)c1ccccc1F	·	·	·	28	·
Cc1cc([N+](=O)[O-])nn1CC(=O)N/N=C/c1ccccc1F	58*	+	-10	-2	2
SMILES	eIF4H inh	PABP polyA inh	EBV gp42 block	PABP1 MLLE inh	MEX-5 binding
C[N+]1(CC(=O)OCCCc2ccccc2)CCCCC1	1	+	-67	-127	-2
CCn1c(C)c(C(C)=O)c(N2CCN(c3ccc(OC)cc3)CC2)nc1=S	83	i	-4	-87	-1
Cc1ccc(S(=O)(=O)N2CCN(C(=O)c3cc(S(=O)(=O)N(C)C)ccc3N3CCCC3)CC2)c(C)c1	·	·	·	2	·
COc1ccc(Cc2nnc(NC(=O)C3CCCO3)s2)cc1 (stereo not drawn)	7	i	-9	20	1
COc1ccc(N2CCN(c3nc(=S)n(-c4ccccc4)c(C)c3C(C)=O)CC2)cc1	68*	+	-13	-14	3
C=CCc1ccc(OCC(O)CN2CCCCC2)c(OC)c1 (stereo not drawn)	-9	i	-15	-32	1
CC1(C)CN(Cc2ccccc2)C(=O)[C@H]1CC(=O)Nc1ccc(Br)cc1	·	·	·	-4	·
CC1(C)CC(=O)C=C(c2ccc(-c3ccc(OC(F)(F)F)cc3)cc2)C1=O	·	·	·	8	·
COc1ccccc1-c1nc2s/c(=C\c3cccs3)c(=O)n2n1	5	i	-11	-1	-1
O=C(NC(c1ccccc1)c1ccccc1)C1(c2cccs2)CCOCC1	?	+	-20	-8	0
O=C(NC(=S)NCCC1=CCCCC1)c1ccccc1Br	8	i	-8	45*	-1
C=CCN(CC=C)C(=S)NC(=O)c1ccc(OC)c(Br)c1	3	i	-1	44*	0
O=C(NC1CCCCCC1)C(=S)NCCc1ccccc1	-9	i	-28	44*	0
Cc1ccc2cc(CCNC(=O)c3ccco3)c(=O)[nH]c2c1C	?	+	-11	9	-3
CCC(C)n1c(=N)c(C#N)cc2c(=O)n3cccc(C)c3nc21 (stereo not drawn)	-1	i	-18	-1	?
O=C(NCc1ccc(F)cc1)c1c2c(nc3ccccc13)CCN(Cc1ccccc1)C2	+	+	-24	-2	0
CCCCn1c(N)c(N(CCC(C)C)C(=O)c2cc(-c3ccco3)nc3ccccc23)c(=O)[nH]c1=O	60*	+	·	4	-2
CCC(=O)Oc1ccc(NC(=O)c2ccc(S(=O)(=O)N3CCCC3)cc2)cc1	·	·	·	8	·
O=S(=O)(c1cccc(-c2csc(-c3cccnc3)n2)c1)N1CCOCC1	-1	i	8	-2	-27*
CN1Cc2c(N3CCOCC3)nc(SCc3ccccc3)c(C#N)c2CC1(C)C	?	?	2	40*	0
CC(=O)Oc1cccc(/C=c2\sc3nc(-c4ccco4)nn3c2=O)c1	18	i	-16	16	-5
C(=C\c1ccco1)/C=N/n1cnnc1	93*	+	-10	-1	-3
CCN(CC)S(=O)(=O)c1cc(NC(=O)Cn2ncc(Cl)c(Cl)c2=O)ccc1C	77	+	7	-23	0
CC(C)C(=O)N(c1ccc2oc(=O)sc2c1)S(=O)(=O)c1ccccc1	-13	i	5	20	0
CCn1nc([N+](=O)[O-])c2c(-c3nc4ccccc4o3)c(N)n(CCCOC)c2c1=O	70*	+	-8	11	1
FC(F)(F)c1ccc(Cl)c(-n2c(-c3ccco3)n[nH]c2=S)c1	-10	i	·	-46	-1
O=C1CCCC(=O)C1CS(=O)(=O)c1ccccc1	-8	i	6	52*	0
COc1cccc(N2CCN(CC(=O)NC(=O)NCc3ccco3)CC2)c1	88	+	4	-16	-3
COc1ccc2c3c(cccc13)N(C)N=C2C	100*	?	21	95*	-9
Clc1ccc(-c2cc3nc(NCc4cccc(Cl)c4)ccn3n2)cc1	·	·	·	-20	·

Screening results deposited in PubChem BioAssay by several laboratories.
